Assay results from PubChem BioAssay (NCI).
This is part of a sample that, as a whole, favours compounds with a hit. Of some 79,000 tested, about 15% had one in any assay. Values without a mark were called inactive. Calls of active or inactive are those of the source. No stated cut-off is given here; in the data, active means growth inhibition above about 70%; inactive means the rest.

Key:
[1] = NCI Yeast Anticancer Drug Screen. Data for the rad50 strain (AID 155);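 further: 0% = growth of vehicle-only cultures of the same strain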; conditions: S. cerevisiae rad50 strain growth inhibition, active compounds read high
In short: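 DNA repair mutant yeast, compound exposure, growth read-out; inhibition is taken relative to vehicle.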

[2] = NCI Yeast Anticancer Drug Screen. Data for the mec2-1 strain (AID 157); conditions: S. cerevisiae mec2-1 strain, active compounds read high
In short: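 Using mec2-1 yeast: add compound, measure growth, express inhibition versus vehicle-treated cultures.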

[3] = NCI Yeast Anticancer Drug Screen. Data for the sgs1 mgt1 strain (AID 161);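 further: 0% = growth of cultures given vehicle only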; conditions: S. cerevisiae sgs1 mgt1 strain, active compounds read high
In short: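 This yeast growth screen uses a strain with defined DNA-repair lesions; compound-treated growth is compared with vehicle-treated growth.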

[4] = NCI Yeast Anticancer Drug Screen. Data for the cln2 rad14 strain (AID 165);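 further: 0% = growth equal to vehicle treated cultures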; conditions: S. cerevisiae cln2 rad14 strain, active compounds read high
In short: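 Yeast strain cln2 rad14, bearing defects in cell cycle control and DNA repair, serves as the test system; values reflect growth inhibition compared with vehicle.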

[5] = NCI Yeast Anticancer Drug Screen. Data for the bub3 strain (AID 167); conditions: S. cerevisiae bub3 mutant strain, active compounds read high
In short: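 In this screen, a yeast mutant lacking normal mitotic checkpoint function is challenged with compound. Relative growth versus vehicle gives the inhibition value.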

[6] = NCI Yeast Anticancer Drug Screen. Data for the mlh1 rad18 strain (AID 175); conditions: S. cerevisiae mlh1 rad18 strain growth inhibition, active compounds read high
In short: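 Steps: expose repair-defective yeast to compound; measure growth; express inhibition against vehicle-treated controls.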

[7] = at 5.0 µM (retest, dose inferred, filed as 0.5)
[8] = at 50.0 µM (retest, dose inferred, filed as 5.0)

| SMILES | growth inhibition [1, 7] | growth inhibition [1, 8] | growth inhibition ([1]; at 50.0 µM) | growth inhibition [2, 7] | growth inhibition [2, 8] | growth inhibition ([2]; at 50.0 µM) | growth inhibition [3, 7] | growth inhibition [3, 8] | growth inhibition ([3]; at 50.0 µM) | growth inhibition [4, 7] | growth inhibition [4, 8] | growth inhibition ([4]; at 50.0 µM) | growth inhibition [5, 7] | growth inhibition [5, 8] | growth inhibition ([5]; at 50.0 µM) | growth inhibition [6, 7] | growth inhibition [6, 8] | growth inhibition ([6]; at 50.0 µM) |
| --- | --- | --- | --- | --- | --- | --- | --- | --- | --- | --- | --- | --- | --- | --- | --- | --- | --- | --- |
| CCc1[nH]c2ccccc2c1C(c1c(CC)[nH]c2ccccc12)C1CCCCC1=O (configuration not stated) | 1% | 91% (active) | 93.2% (active) | -8% | 97% (active) | 88.8% (active) | -10% | 96% (active) | 92.2% (active) | 0% | 95% (active) | 95.2% (active) | 0% | 95% (active) | 79.8% (active) | -9% | 97% (active) | 95.6% (active) |
| C=CC(=O)N1C/C(=C\c2ccccc2)C(=O)/C(=C/c2ccccc2)C1 | 44% | 75% (active) | 73.8% (active) | 37% | 80% (active) | 80.2% (active) | 49% | 90% (active) | 71.7% (active) | 39% | 58% | 48.2% | 40% | 87% (active) | 78.5% (active) | 50% | 94% (active) | 84.7% (active) |
| CCOC(=O)Cc1csc(/N=C\c2c(O)c3ccccc3oc2=O)n1 | 22% | 38% | -4.35% | 16% | 25% | -32.4% | 22% | 37% | -10.9% | 26% | 21% | 18.7% | 20% | 42% | -27.1% | 24% | 45% | 41.4% |
| C(=NCCC[Si]12OCCN(CCO1)CCO2)c1ccc(C=NCCC[Si]23OCCN(CCO2)CCO3)cc1 | 3% | -3% | 38.1% | 2% | 3% | 98.3% (active) | -1% | -2% | 1.65% | 3% | -4% | 87.7% (active) | 1% | -3% | 76.5% (active) | 3% | 3% | 54% |
| CC(C)c1ccc(O)c(O)c(=O)c1 | 14% | 89% (active) | 92.8% (active) | 9% | 63% | 94.7% (active) | 70% (active) | 44% | 93.8% (active) | 18% | 26% | 91.7% (active) | 7% | 79% (active) | 93.1% (active) | 41% | 64% | 92.7% (active) |
| C[C@H](CCC(=O)O)[C@H]1CC[C@H]2[C@@H]3CC[C@@H]4C[C@H](O)CC[C@]4(C)[C@H]3C[C@H](O)[C@]12C | -14% | 95% (active) | 99.2% (active) | 1% | 98% (active) | 98.8% (active) | -1% | 97% (active) | 99.3% (active) | -34% | 98% (active) | 99.3% (active) | -16% | 99% (active) | 98.8% (active) | -11% | 98% (active) | 99% (active) |
| O=C1/C(=C/c2ccc3c(c2)OCO3)Sc2scc(-c3ccc(O)c(O)c3)[n+]21 | 25% | 98% (active) | 83.8% (active) | 33% | 99% (active) | 88.3% (active) | 67% | 98% (active) | 91% (active) | 26% | 98% (active) | 89.4% (active) | 97% (active) | 98% (active) | 88.5% (active) | 27% | 99% (active) | 90.8% (active) |
| NC(=S)C(=Nc1ccccc1F)Nc1ccccc1F | 2% | 85% (active) | 8.4% | -8% | 31% | -9.55% | -10% | 70% (active) | 61.6% | -6% | 35% | 5.55% | -1% | 81% (active) | 32.9% | 20% | 87% (active) | 66.2% |
| CCCCCCCCCCN | 1% | 51% | 65.8% | -1% | 13% | 34.6% | 7% | 36% | 71% (active) | 6% | 19% | 42.2% | 7% | 30% | 47.2% | 6% | 36% | 46.8% |
